SMILES strings stand for the structures. A number with no mark means an inactive call.

This passage reports phenotypically active results from the supplement of paper PMC7411054.

This assay deals with HepG2-CANX-COX4. The assay can be described thus: phenotypically active (imaging signature differs from DMSO and reproducible) at any of 0.3-9 uM (binary (1 = active, 0 = inactive)); higher = active. The following applies: treatment time: 24 h. The essentials: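 Four wells per concentration (0.3, 1, 3 or 9 µM) were treated for 24 h in each of fifteen gene-edited reporter lines from A549, HepG2 and WPMY1 cells, then imaged live. After normalising live-cell features to solvent control wells, deviation was defined as ≥3 of 4 wells lying past the 95th percentile of control Euclidean distances. Reproducibility was defined as a median replicate Pearson correlation above the 95th percentile of non-replicates. Both had to hold for phenotypic activity.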
On to `CN1C(=O)CC(C)(c2ccccc2)C1=O` (centres undefined) [methsuximide], for which the phenotypically active is 0.

Turning to `O=C(NCCO)c1cc(C(=O)NCCO)cc(C(=O)NCCO)c1`, the phenotypically active was 0.

On to `CO[C@H]1C=CO[C@@]2(C)Oc3c(C)c(O)c4c(O)c(c5c(nc6cc(C)ccn65)c4c3C2=O)NC(=O)C(C)=CC=C[C@H](C)[C@H](O)[C@@H](C)[C@@H](O)[C@@H](C)[C@H](OC(C)=O)[C@@H]1C` [Rifaximin], for which the phenotypically active is 0.

On to `N#Cc1ccc(C(c2ccc(C#N)cc2)n2cncn2)cc1` [Letrozole], for which the phenotypically active is 0.

`NC(=O)c1cccc(-c2cccc(OC(=O)NC3CCCCC3)c2)c1`: the phenotypically active is 0.

Regarding `O=C(Nc1cccnc1)c1cc(-c2ccnc(F)c2)ccc1OCc1ccccc1`, the phenotypically active was 0.

On to `O=C(O)CCCC[C@@H]1SC[C@@H]2NC(=O)N[C@@H]21` [Biotin], for which the phenotypically active was 0.

As for `NS(=O)(=O)c1cc2c(cc1Cl)NC(C(Cl)Cl)NS2(=O)=O` (centres undefined) [trichlormethiazide], the phenotypically active is 0.

Take `CCn1c(=O)c2cc(C(N)=O)c(N)nc2n(C2CC2)c1=O`: the phenotypically active was 0.

Consider `CCCSc1nc2c(c(=O)n1-c1ccccc1)SCC2`, for which the phenotypically active was 0.

Consider `COc1cc(C#N)ccc1S(=O)(=O)Nc1ccc2c(c1)cc(C)c(=O)n2C`, for which the phenotypically active is 0.

Turning to `CC(C)(C)NC[C@H](O)COc1nsnc1N1CCOCC1` [timolol], the phenotypically active was 0.

Consider `CC[N+](CC)(CC)CCC(O)(c1ccccc1)C1CCCCC1` (centres undefined) [tridihexethyl], for which the phenotypically active was 0.

On to `COC(=O)C1=CO[C@@H](O[C@@H]2O[C@H](CO)[C@@H](O)[C@H](O)[C@H]2O)[C@H]2[C@@H]1C(=O)C[C@@H]2C` [Verbenaline], for which the phenotypically active is 0.
